# From PubChem BioAssay AID651768 (National Center for Advancing Translational Sciences (NCATS), 2012)
# Screen size: about 360,000 compounds; about 1,700 (0.47%) were called active. About 2% were inconclusive and are not listed. Only a selection was taken, and actives are over-represented in it overall. Unmarked numbers belong to inactive results. The call rests on the fitted dose curve; in most records, active means well fitted inhibition curve with a large enough effect; inconclusive means small, poorly fitted or top-dose-only effect; inactive means no such curve, though single readings can be large or run the other way.
# Target: Bifunctional 3'-5' exonuclease/ATP-dependent helicase WRN (Homo sapiens) (UniProt Q14191)
# Sequence (Q14191 whole entry, looked up): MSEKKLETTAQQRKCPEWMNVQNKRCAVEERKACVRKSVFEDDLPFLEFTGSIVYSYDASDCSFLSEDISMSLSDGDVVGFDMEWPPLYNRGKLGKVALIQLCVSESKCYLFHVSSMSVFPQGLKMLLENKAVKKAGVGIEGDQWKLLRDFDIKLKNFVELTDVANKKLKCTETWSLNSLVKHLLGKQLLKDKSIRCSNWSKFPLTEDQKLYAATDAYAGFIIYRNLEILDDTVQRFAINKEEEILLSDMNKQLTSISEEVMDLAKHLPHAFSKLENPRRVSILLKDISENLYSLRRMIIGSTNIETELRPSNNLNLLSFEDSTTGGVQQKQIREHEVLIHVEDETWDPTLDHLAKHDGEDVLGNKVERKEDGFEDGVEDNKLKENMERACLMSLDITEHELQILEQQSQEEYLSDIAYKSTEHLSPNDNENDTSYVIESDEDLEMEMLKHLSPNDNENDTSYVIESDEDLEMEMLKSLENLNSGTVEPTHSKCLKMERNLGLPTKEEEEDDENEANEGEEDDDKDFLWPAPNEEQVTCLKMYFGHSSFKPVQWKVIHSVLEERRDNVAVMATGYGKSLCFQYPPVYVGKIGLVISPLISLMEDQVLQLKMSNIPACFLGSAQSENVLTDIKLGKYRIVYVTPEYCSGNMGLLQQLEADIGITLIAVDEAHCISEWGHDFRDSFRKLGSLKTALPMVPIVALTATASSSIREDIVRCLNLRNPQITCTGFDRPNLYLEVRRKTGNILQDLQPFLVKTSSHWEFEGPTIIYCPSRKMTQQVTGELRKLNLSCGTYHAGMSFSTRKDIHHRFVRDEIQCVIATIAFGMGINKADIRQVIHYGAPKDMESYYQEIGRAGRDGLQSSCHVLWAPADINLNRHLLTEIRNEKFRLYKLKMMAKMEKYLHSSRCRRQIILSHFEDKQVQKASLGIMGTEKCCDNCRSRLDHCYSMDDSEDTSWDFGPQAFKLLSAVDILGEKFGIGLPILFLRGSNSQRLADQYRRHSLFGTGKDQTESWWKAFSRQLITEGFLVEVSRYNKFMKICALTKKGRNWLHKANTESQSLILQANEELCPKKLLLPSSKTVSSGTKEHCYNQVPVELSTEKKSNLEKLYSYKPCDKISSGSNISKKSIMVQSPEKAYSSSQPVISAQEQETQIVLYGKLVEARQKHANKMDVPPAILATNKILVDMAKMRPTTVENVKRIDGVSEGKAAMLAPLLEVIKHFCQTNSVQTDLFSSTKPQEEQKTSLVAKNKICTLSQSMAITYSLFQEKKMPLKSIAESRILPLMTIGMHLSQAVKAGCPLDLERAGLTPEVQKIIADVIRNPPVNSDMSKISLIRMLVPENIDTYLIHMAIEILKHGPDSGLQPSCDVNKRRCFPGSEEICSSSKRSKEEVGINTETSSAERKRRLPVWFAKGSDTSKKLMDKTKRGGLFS
# Test: qHTS for Inhibitors of WRN Helicase; further: nearly all actives have a fitted effect of over 55% in size
# Conditions: WRN helicase unwinding, fluorescent forked duplex, kinetic; series mostly up to 114 µM; activity change, negative = inhibition: at the top concentration
# Text: Inhibition of DNA repair is proposed as a strategy for combating cancer. Synthetic lethality is an approach that exploits preexisting DNA repair deficiencies in certain tumors to develop inhibitors of DNA repair pathways that compensate for the tumor-associated DNA repair deficiency. Because helicases play critical roles in the DNA damage response and in DNA repair, particularly in actively dividing and replicating cells, characterization of synthetic lethal relationships of DNA helicases may be of value in developing improved anticancer treatment strategies; moreover, small molecules that specifically target a given DNA helicase may be useful for understanding its role in cellular nucleic acid metabolism. The goal of this project is to identify small molecule, non-covalent chemical inhibitors of the Werner syndrome (WS) helicase (WRN), which plays an important role in cell proliferation, the replication stress response, and DNA repair. […] The WRN gene product that is defective in the chromosomal instability disorder has DNA helicase and exonuclease activities and interacts with a number of nuclear proteins to maintain genomic stability. We will employ an optimized high-throughput screening assay that utilizes a fluorescence intensity modulation scheme with a fluorophore and quencher positioned near one another within a duplex deoxyoligonucleotide that contains a single forked structure. After a high-throughput screen of the ~350,000-member Molecular Libraries Small Molecule Repository (MLSMR) collection, followed by data analysis and hit selection, a panel of confirmatory, as well as secondary and ternary, assays will be employed to identify high-confidence WRN inhibitors. Structure-activity relationships will be investigated for the top candidate inhibitor series through medchem expansion. These are the results of the primary screening campaign against the MLSMR. NIH Chemical Genomics Center [NCGC] NIH Molecular Libraries Probe Centers Network [MLPCN] MLPCN Grant: MH096530 Assay Submitter (PI): Robert Brosh, National Institute of Aging
# Three muL of reagents (buffer in columns 3 and 4 as negative controls; WRN at 20 nM final concentration in columns 1 and 2 as positive controls; columns 5-48 as test reactions) will be dispensed into a 1536-well Greiner black plate via solenoid-valve based nanoliter dispensers. Compounds (23 nL each in columns 5-48) and control (23 nL each in column 2 as dose-response) will be transferred via a Kalypsys pintool equipped with a 1536-pin array. Plates will be incubated for 15 min at room temperature, and then 1 µL of substrate (100 nM forked duplex oligonucleotide and 2 mM ATP final concentrations) will be added to start reaction, and plate will be transferred into a ViewLux high-throughput CCD imager where reaction progress is measured in kinetic mode using standard red-fluorescence optics (excitation filter 525 nm, emission filter 598 nm).
# On the % scale 0 is the no-effect control and ±100 the full control effect; potency means the concentration at half of the fitted maximal effect.
SMILES,"activity change, negative = inhibition",Potency
Cc1cccc(C)c1-n1nnnc1C1(C)CCC(=O)N1CCOc1ccccc1 (centres undefined),-5.38%,–
CC(=O)Nc1ccc(Nc2c([N+](=O)[O-])cc(S(C)(=O)=O)cc2[N+](=O)[O-])cc1,-3.38%,–
COc1ccc(C(O)c2nc(-c3ccc(OC)nc3)cs2)cc1 (centres undefined),-0.589%,–
O=C(C1CCN(CC2CCCCC2)CC1)N1CCCC1,-7.19%,–
CCc1noc(C)c1C(=O)Oc1ccc(N(C)S(=O)(=O)c2ccc(C)c(C)c2)cc1,3.71%,–
CC(=O)NC(c1ccccc1)c1nc(-c2cccc(C(C)C)c2)cs1 (centres undefined),-6.85%,–
C/C(CC(O)(/C=N/O)c1ccccc1)=N\O (centres undefined),3.21%,–
CS(=O)(=O)N1CCCCC1c1cc(C(=O)NCc2ccccc2)no1 (centres undefined),-12.7%,–
CCCCN(C=O)c1c(CC)nc2c(OCc3ccccc3C(=O)OC)cccn12,3.67% [at 57.1 µM],–
CCC(CC)NC(=O)CSc1nnc(-c2c[nH]c3ccccc23)o1,7.97%,–
COC(=O)[C@@]12C[C@@H](CC(=O)NCCCCc3ccccc3)C(=O)N(CCc3ccc(OC)c(OC)c3)C1=CCC(C)(C)C2,-4.17%,–
CC(C)(C)c1cc[n+](-c2[nH]c(=O)sc2/C=N/N=C(\[O-])c2ccccc2)cc1,-3.25%,–
COc1cc(/C=N/NC(=O)c2cccnc2)ccc1OC(=O)c1cccc(Br)c1,-19.9%,–
O=S(=O)(NC1CC1)c1ccc(F)c(F)c1,6.22%,–
O=c1[nH]oc(O)c1-c1ncc(C(F)(F)F)cc1Cl,-5.42%,–
Cc1ccc(NC(=O)Cn2sc3ccccc3c2=O)cc1,0.388%,–
O=C(COc1ccccc1Cl)Nn1cnnc1,1.03%,–
N#C/C(=C\C1=C(N2CCOCC2)C(=C\c2ccccc2)/CC1)C(=O)Nc1ccccc1F,–,15 µM (active)
C[N+](C)(CCCCCC[N+](C)(C)CCCN1C(=O)c2cccc3cccc(c23)C1=O)CCCN1C(=O)c2cccc3cccc(c23)C1=O,–,44.7 µM (active)
CC(=O)Nc1cccc(-c2cc3nc(NCc4cccnc4)n(C)c(=O)c3s2)c1,2.19%,–
COC(=O)C1=CN(c2c(C)cc(C)cc2C)C(N)=C(C#N)C1c1cccc(F)c1 (centres undefined),-5.53%,–
CN(C)c1nc(NN)nc(Nc2ccc(F)cc2)n1,-7.55%,–
COc1ccc2ccn(C)c2c1,-28.2%,–
C/C=C(/C)C(=O)Nc1cccc(C2=NOC3(C2)C[C@@H](C(N)=O)N(C(=O)C2(C)CC2)C3)c1 (some centres undefined),-2.56%,–
CCc1nc2ccc(C(=O)NCc3ccc(OC)cc3)cn2c1N(CC)Cc1cccc(Br)c1,-8.24%,–

SMILES,"activity change, negative = inhibition",Potency
C[C@@H]1CN([C@H](C)CO)C(=O)CCCn2cc(nn2)CO[C@H]1CN(C)S(=O)(=O)c1ccc(Oc2ccccc2)nc1,6.33%,–
C[C@H](NC(=O)c1nc[nH]c1C(=O)N[C@@H](C)C(=O)OC(C)(C)C)C(=O)OC(C)(C)C,-3.84%,–
Cc1ccc(S(=O)(=O)NCCC(=O)NNC(=O)C2COc3ccccc3O2)cc1 (centres undefined),1.81%,–
COCCNC(=O)Nc1ccc2nc(-c3ccco3)c(-c3ccco3)nc2c1,–,14.1 µM (active)
CN1C=CC=C/C1=C1\SC(=S)N(Cc2ccccc2)C1=O,-16.5%,–
Cc1ccc(C2(c3ccc(C)cc3)NC(=O)N(Cc3c(C)noc3C)C2=O)cc1,-0.858%,–
Cc1cc(C(=O)OC(C)C(=O)Nc2cccc(S(=O)(=O)N3CCOCC3)c2)c(C)o1 (centres undefined),-4.49%,–
Nc1ccc2nc3c(=O)[nH]c(=S)[nH]c3nc2c1,–,7.08 µM (active)
COc1cc(/C=C2/SC(=S)N(Cc3ccccc3)C2=O)cc(OC)c1O,–,10 µM (active)
CCOc1cnc(C(=O)NNC(=O)c2ccccc2Br)o1,-11.3%,–
CC(C)c1ccc2c(c1)c(SC(C)(C)C)c(CC(C)(C)C(=O)O)n2Cc1ccc(Cl)cc1,–,50.1 µM (active)
Cc1c(C(=O)NCCN(C)C)oc2ccc(S(=O)(=O)N3CCCC3)cc12,0.474%,–
COC(=O)[C@]1(Cc2ccccc2)N[C@H](CN(C)S(=O)(=O)c2ccc(OC(F)(F)F)cc2)[C@@H]2C(=O)N(C)C(=O)[C@@H]21,-3.83%,–
CC(=O)Nc1ccc(Nc2c3ccccc3nc3ccccc23)cc1,–,25.1 µM (active)
CCOC(=O)[C@]12CCCC=C1N(CCC1=CCCCC1)C(=O)[C@H](CC(=O)NCCCCc1ccccc1)C2,-1.56%,–
FC(F)(F)c1cccc(-c2nc3ccccc3n2C(c2ccccc2)c2nc3ccccc3[nH]2)c1 (centres undefined),-2.09%,–
CN1CCN(C(=O)c2ccc(-c3cc4nc(NCc5cccnc5)n(C)c(=O)c4s3)cc2)CC1,8.93%,–
CCN(CC)CCOc1ccc2c(c1)C(=NNC(=O)c1ccccn1)c1cc(OCCN(CC)CC)ccc1-2,–,35.5 µM (active)
O=C(Nc1ccccc1C(=O)NCCCn1ccnc1)c1ccc(Cl)cc1Cl,-10.2%,–
COc1ccc(NCc2nnc(SCc3ccccc3)n2-c2ccc(OC)cc2)cc1,-8.11%,–
O=S(=O)(O)c1cc2onnc2c2ccccc12,–,56.2 µM (active)
O=C(NCCCn1ccnc1)C(=O)c1cn(CC(=O)N2CCCCCC2)c2ccccc12,-2.75%,–
CCOC(=O)c1c(NC(=O)CSc2nnc(CN3CCOCC3)n2C)sc2c1CCCC2,-0.021%,–
Nn1c(SCC(=O)Nc2nccs2)nnc1-c1ccco1,-5.77%,–
